# Laboratory results taken from the supplement of paper PMC9948646.
# Unmarked numbers belong to inactive results.
# Tested on: gramicidin D channels in DC22:1PC lipid vesicles (bilayer-modifying potency)
# Test: initial Tl+ fluorescence quench rate relative to no-drug control (NormRate, gramicidin monomer-dimer shift) (ratio (fold of control)); higher = stronger bilayer-modifying effect (equilibrium shifted toward conducting dimers), active = 1.5 or more
# Conditions: 10 µM; lipid concentration 50 µM; temperature: 25 °C
# Description: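 Stopped-flow fluorescence quench assay: ANTS-loaded DC22:1PC large unilamellar vesicles doped with gramicidin D (1:2000), 50 µM lipid, equilibrated 10 min with 10 µM drug (0.1% DMSO), mixed with Tl+ quench buffer at 25°C. Initial quench rate (Tl+ influx) was fitted with a modified stretched exponential and normalised to the no-drug control rate (NormRate); duplicates from two independent LUV preparations (triplicates for 7 drugs).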
row,SMILES,initial Tl+ fluorescence quench rate
1,C[C@@]1(COc2ccc(N3CCC(Oc4ccc(OC(F)(F)F)cc4)CC3)cc2)Cn2cc([N+](=O)[O-])nc2O1,1.1
2,CS(=O)(=O)c1ccc(C(=O)N(C[C@H]2CCCO2)c2nc3ccccc3s2)cc1[N+](=O)[O-],2.09 (active)
3,NCC(=O)N1CCn2c(nc(-c3ccccc3)c2Nc2ccc3c(c2)OCO3)C1,1.36
4,O=C(Nc1cnc2ccccc2c1)c1cccc(-n2cnnn2)c1,1.26
5,O[C@@H](c1cc(C(F)(F)F)nc2c(C(F)(F)F)cccc12)[C@H]1CCCCN1,2.24 (active)
6,CC(C)(C)c1cnc(NC(=O)c2ccccc2O)s1,2.31 (active)
7,CC(C)[C@@H](Oc1cccc2ccccc12)C(=O)O,1.1
8,COc1ccc2nc(C)cc(OCC(=O)Nc3ccccc3OC)c2c1,1.11
9,Cc1nc2ccccn2c1C(=O)NCc1ccc(Cl)cc1,1.17
10,O=C(NCc1ccoc1)N1CCN(Cc2ccc3c(c2)OCO3)CC1,1.11
11,CCN(CC)CCCCCCNc1cc(OC)cc2c(C)ccnc12,1.45
12,COc1ccc(Nc2ccccc2NC(=O)c2ccc(O)nc2)cc1,1.03
13,C[C@H]1CS(=O)(=O)CCN1/N=C/c1ccc([N+](=O)[O-])o1,1.02
14,CC[P](CC)(CC)=[Au][S][C@H]1O[C@@H](COC(C)=O)[C@H](OC(C)=O)[C@@H](OC(C)=O)[C@@H]1OC(C)=O,1.07
15,CC(C)[C@H](C(=O)Nc1ccc(S(=O)(=O)N(C)C)cc1)c1ccc(Cl)cc1,4.3 (active)
16,O=C(c1[nH]nc2c1CCCC2)N1CCN(Cc2ccc3c(c2)OCO3)CC1,1.03
17,Cc1cc(OCC(=O)Nc2ccc(C(C)C)cc2)n(C)c(=O)c1C#N,1.25
18,C[C@@H]1[C@H](O)[C@@H](C)/C=C/C=C/C=C/C=C/C=C/C=C/C=C/[C@H](O[C@@H]2O[C@H](C)[C@@H](O)[C@H](N)[C@@H]2O)C[C@@H]2O[C@](O)(C[C@@H](O)C[C@@H](O)[C@H](O)CC[C@@H](O)C[C@@H](O)CC(=O)O[C@H]1C)C[C@H](O)[C@H]2C(=O)O,1.03
19,CCCn1c(NC(=O)c2ccc3ccccc3n2)nc2ccccc21,1.4

row,SMILES,initial Tl+ fluorescence quench rate
1,O=C(C1CCN(c2nnc(-n3cccc3)s2)CC1)N1CCC(Cc2ccccc2)CC1,1.24
2,Cc1ccc(-c2cc(C(=O)Nc3cccnc3)c3cc(Br)ccc3n2)cc1,2.5 (active)
3,Nc1nc(N)c2c3c(sc2n1)CN(Cc1ccccc1)CC3,1.04
4,O=C(Nc1cccc(Cl)c1)c1cnc(N2CCN(c3ccncc3)CC2)c(Cl)c1,3.74 (active)
5,CCn1cnc2c(Nc3cc(F)cc(F)c3)nc(C#N)nc21,1.21
6,c1coc(CNc2nc(N3CCCCC3)nc3ccccc23)c1,1.02
7,O=C(Nc1ccnc(-c2cccnc2)n1)c1cc(C(F)(F)F)cc(C(F)(F)F)c1,1.2
8,[H]/N=C(/N)Nc1ccc(-c2ccc(-c3ccc(N=C(N)N)c(Cl)c3)o2)cc1Cl,1.59 (active)
9,Clc1ccc(-n2cc(COc3ccnc4ccccc34)nn2)cc1,1.13
10,Cc1cc(Nc2ccncc2)n2nc(C)c(-c3ccccc3Cl)c2n1,1.03
11,Cc1cc(C)cc(COc2ccc3c(C)c(CCC(=O)O)c(=O)oc3c2C)c1,2.64 (active)
12,Cc1ccc(S(=O)(=O)Nc2ccc(CN3CCN(C(=O)c4cccc(C#N)c4)CC3)cc2)cc1,1.5 (active)
13,Cc1ccc(-c2nc(CN(Cc3ccccn3)C(C)C)cs2)o1,1.21
14,Cc1cccc(Cn2ccc(NC(=O)c3ccc4c(c3)OCO4)n2)c1,1.35
15,O=C1COCc2ccc(Br)cc2N1Cc1ccc(C(F)(F)F)cc1,1.55 (active)
16,CN(C)CCNC(=O)N1CCCN(c2ncnc3cc(-c4ccccc4)sc23)CC1,1.11
17,CCc1cc(=O)n(C)c(S[C@H](C)C(=O)Nc2ccc(F)cc2)n1,1.15
18,FC(F)(F)c1cnc(Sc2nnc(-c3ccncc3)o2)c(Cl)c1,1.23
19,Cc1cccnc1NC(=O)c1cccc(OCc2c(C)noc2C)c1,1.07
